Measurements: PubChem BioAssay (NCI)
The panel holds about 83,000 compounds, 20% with a hit somewhere; the sample as a whole holds those more often.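 A percent growth of 40 corresponds to 60% growth inhibition; 0 means no net growth; -100 means all cells died. Active threshold: below 10.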 A number with no mark means an inactive call. The source made the active and inactive calls.

Tested on: IGROV1 ovarian
Test: NCI-60 one-dose screen, 48 h (100 = growth as untreated, 0 = no growth, -100 = all killed)
Details: 10 µM unless noted

Row | SMILES | growth
1 | CCN(CC)CC#CCOC(=O)[C@]1(C)CCC[C@]2(C)c3ccc(C(C)C)cc3CC[C@@H]12 | 86.2%
2 | Nc1nc2ccccc2c2c(=O)c3ccc(Cl)cc3sc12 | 102%
3 | Nc1nc2c(s1)CCc1cn(S(=O)(=O)c3ccccc3)cc1-2 | 100%
4 | COc1cccc(NC(=O)c2sc3nc(C)c(C(O)c4ccccc4)cc3c2N)c1 (centres undefined) | 25.7%
5 | CC12OC(CC(O)C1O)n1c3ccccc3c3c4c(c5c6ccccc6n2c5c31)C(=O)N(CCN1CCOCC1)C4=O (centres undefined) | 5.73% (active)
6 | Cc1c(O)c(O)cc2c3c(oc12)CC(c1ccc2c(c1)OCO2)CC3=O (centres undefined) | 38.6%
7 | N#CC1=C(N)Oc2c(sc3c(Br)cccc23)C1c1ccccn1 (centres undefined) | 43.1%
8 | COc1cc2nc3cc([N+](=O)[O-])ccc3c(NCCNCC(C)(C)O)c2cc1OC | -15.9% (active)
9 | CCOc1ccccc1NC(=O)c1cc2ccccc2cc1O | 60.3%
